From PubChem BioAssay (NCI)
The panel holds about 79,000 compounds, 15% with a hit somewhere; the sample as a whole holds those more often. No stated cut-off is given here; in the data, active means growth inhibition above about 70%; inactive means the rest.

Assays:
[1] = NCI Yeast Anticancer Drug Screen. Data for the rad50 strain (AID 155);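 further: 0% = growth of vehicle-only cultures of the same strain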; conditions: S. cerevisiae rad50 strain growth inhibition; at 50.0 µM; active compounds read high
How it was run: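 Inhibition values express reduced yeast growth in compound-treated cultures relative to vehicle-treated controls.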

[2] = NCI Yeast Anticancer Drug Screen. Data for the mec2-1 strain (AID 157); conditions: S. cerevisiae mec2-1 strain, at 50.0 µM, active compounds read high
How it was run: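 Cells of the genetically defined mec2-1 yeast strain are incubated with test compound. Inhibition of growth is calculated against vehicle-treated controls.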

[3] = NCI Yeast Anticancer Drug Screen. Data for the sgs1 mgt1 strain (AID 161);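 further: 0% = growth of cultures given vehicle only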; conditions: S. cerevisiae sgs1 mgt1 strain, at 50.0 µM, active compounds read high
How it was run: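 Genetically altered yeast, compound exposure, growth inhibition relative to vehicle.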

[4] = NCI Yeast Anticancer Drug Screen. Data for the cln2 rad14 strain (AID 165);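 further: 0% = growth equal to vehicle treated cultures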; conditions: S. cerevisiae cln2 rad14 strain, at 50.0 µM, active compounds read high
How it was run: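 The screen exposed genetically defined yeast (cln2 rad14) to test compounds and scored growth inhibition relative to vehicle-treated controls.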

[5] = NCI Yeast Anticancer Drug Screen. Data for the bub3 strain (AID 167); conditions: S. cerevisiae bub3 mutant strain, at 50.0 µM, active compounds read high
How it was run: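 Steps: expose the mutant yeast strain to compound; grow alongside vehicle-treated cultures; measure growth; express inhibition against the vehicle cultures.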

[6] = NCI Yeast Anticancer Drug Screen. Data for the mlh1 rad18 strain (AID 175); conditions: S. cerevisiae mlh1 rad18 strain growth inhibition; at 50.0 µM; active compounds read high
How it was run: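 Compound-treated yeast growth, normalised to vehicle controls. Strain bears defined DNA repair mutations.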

Measured: growth inhibition

COc1coc(/C=C/C(=O)c2ccc(O)c(O)c2)cc1=O
inactive: [1] -11.9% | [2] 12.7% | [3] 10.3% | [4] -11.8% | [5] -6.25% | [6] -32.5%

COc1ccc(C)cc1NS(=O)(=O)c1ccccc1
inactive: [1] -7.45% | [2] -33.4% | [3] -8.2% | [4] -12.5% | [5] -9.65% | [6] 10.4%

Nc1c2c(cc3c1C(=O)c1ccccc1C3=O)OCO2
inactive: [1] 47.8% | [2] 20% | [3] 29.4% | [4] 16.2% | [5] 22% | [6] 39%

CSCCC(NC(=O)CCCOc1ccc(Cl)cc1C)C(=O)O (stereo unspecified)
inactive: [1] 1.8% | [2] -12% | [3] 3.85% | [4] -29.9% | [5] -0.9% | [6] -5.25%

O=Cc1ccc(/C=C/C(=O)O)cc1
inactive: [1] -1.55% | [2] -10.1% | [3] -4.85% | [4] 5.9% | [5] -8.55% | [6] 1.1%

COc1ccc(/C(C)=N/NC(=O)c2ccncc2)c(OC)c1
inactive: [1] -7.85% | [2] -20.6% | [3] -29.2% | [4] -29.4% | [5] -42.6% | [6] -33.1%

Cc1nc2ccc(S(=O)(=O)Nc3ccc(Cl)cc3)cc2c(=O)n1NC(=O)CNc1ccc(Cl)cc1
inactive: [1] 33.3% | [2] 22.4% | [3] 42.2% | [4] 15.6% | [5] 19.9% | [6] 24.2%

S=c1nc(-c2ccnc(-c3nc(=S)[nH][nH]3)c2)[nH][nH]1
inactive: [1] -18.4% | [2] -18.4% | [3] -18.8% | [4] 43.7% | [5] -9.75% | [6] -43.7%

N#Cc1ccc[n+]([O-])c1
inactive: [1] -8.8% | [2] -6.1% | [3] 0.05% | [4] -0.7% | [5] 7.65% | [6] -4.6%

COC(=O)C(=O)C(C(=O)C(=O)Nc1cc([N+](=O)[O-])ccc1[N+](=O)[O-])c1nc2ccc(C(=O)c3ccccc3)cc2[nH]c1=O (stereo unspecified)
inactive: [1] 29.7% | [2] 15.8% | [3] 4.1% | [4] -16.1% | [5] 40.6% | [6] 18.9%

Cc1cc(S(=O)(=O)Nc2n[nH]c(Nc3ccc(Cl)cc3)n2)c(S)cc1Cl
inactive: [1] -8.1% | [2] -14.9% | [3] 6.7% | [4] 7.05% | [5] 0.35% | [6] 17.4%

C=CCNC(=S)N/C=C(\C#N)c1nc2ccccc2s1
inactive: [1] 0.3% | [2] -6.3% | [3] -15% | [4] 32.4% | [5] -4.35% | [6] 31.3%

CO/C(Cc1cc(O)cc(O)c1)=N\N
inactive: [1] -0.45% | [2] 6.3% | [3] 1.25% | [4] -5.65% | [5] 7.85% | [6] -4.1%

ClCc1nn(-c2ccccc2)c(CCl)c1CCl
inactive: [1] 46.6% | [2] 14.3% | [3] 18.4% | [4] -1.45% | [5] 8.25% | [6] -4.55%

CCn1c(=O)c2c3ccc(OC(C)=O)cc3[nH]c2c2ccc(OC(C)=O)cc21
inactive: [1] -17.9% | [2] -30.5% | [3] -10.9% | [4] 9.35% | [5] 4% | [6] -21.6%

CCOC(=O)C1(C)Sc2ccccc2N=C1c1ccccc1 (stereo unspecified)
inactive: [1] 25.9% | [2] 48.5% | [3] 45.5% | [4] 7.35% | [5] 26.1% | [6] 17.6%

OC(CN1CCCCC1)c1ccncc1 (stereo unspecified)
inactive: [1] 0.5% | [2] -24.8% | [3] -8.4% | [4] -0.9% | [5] 1% | [6] 1.4%

Cc1c(-c2ccc3c(c2)OCO3)sc(N)c1C#N
inactive: [1] 5% | [2] -15.5% | [3] 12.2% | [4] 4.25% | [5] 20.6% | [6] -7.75%

O=C(/C=C/c1ccccc1)/C=N/N1C(=S)N(c2ccccc2)C(=Nc2ccccc2)C1=Nc1ccccc1
inactive: [1] -7.4% | [2] -15.8% | [3] -12.9% | [4] -20.2% | [5] -20.1% | [6] -21.6%

COC(=O)n1c(CBr)c(Br)c2ccccc21
inactive: [1] 26.3% | [2] -2.15% | [3] -3.65% | [4] -3.8% | [5] 4.9% | [6] 1.5%

CC(=O)Oc1ncnc2c1cnn2C
inactive: [1] -8.95% | [2] -1.65% | [3] -15.6% | [4] -38.6% | [5] 2.15% | [6] -3.3%

COc1nc(NC2OC(CO)C(O)C(O)C2O)c(C(C)=O)c(=O)[nH]1 (stereo unspecified)
inactive: [1] 2.8% | [2] 1.05% | [3] 12.6% | [4] -0.1% | [5] -14.8% | [6] -3.95%

N#Cc1cccc(Br)c1
inactive: [1] -11.9% | [2] -15.8% | [3] -1% | [4] -11.4% | [5] -14.9% | [6] 13.1%

CS(=O)(=O)C(CCC(=O)c1cccs1)C(=O)c1ccccc1 (stereo unspecified)
inactive: [1] -2.95% | [2] 3.25% | [3] -6.65% | [4] 1.85% | [5] 0.2% | [6] 14.4%

CC1(S)CCC2CC1C2(C)C (stereo unspecified)
inactive: [1] -15.7% | [2] -54.1% | [3] -35% | [4] 4.95% | [5] -27.4% | [6] -12.1%

CC(C)(C)c1ccc(S(=O)(=O)/C=C/c2ccccc2)cc1
inactive: [1] -2.4% | [2] 35% | [3] -9.3% | [4] 26.1% | [5] 4.1% | [6] 6.3%

CC1(C)NC(c2ccccc2)c2ccsc2-n2cccc21 (stereo unspecified)
inactive: [1] -27.7% | [2] -29.7% | [3] -15.7% | [4] 18.9% | [5] -9.85% | [6] -8.6%

CN(C)N=Nc1ccc(C(=O)N/N=C/c2ccc([N+](=O)[O-])cc2)cc1
inactive: [1] -0.95% | [2] 40.5% | [3] 4.75% | [4] -5.75% | [5] 23.9% | [6] 17.9%

CC(O)C(NC(=O)c1cnc(OCc2ccccc2)nc1N)C(=O)O (stereo unspecified)
inactive: [1] 3.65% | [2] -15.7% | [3] -11% | [4] 0.85% | [5] -9.8% | [6] -3.35%

CCOc1ccccc1C=C1c2ccccc2C(=O)c2ccccc21
inactive: [1] 10.3% | [2] -7.6% | [3] -3.6% | [4] -21.6% | [5] 18.1% | [6] 6.25%

O=C1c2ccccc2C(=O)N1CCCO
inactive: [1] -4.55% | [2] -1.9% | [3] -15.4% | [4] -23.8% | [5] -17.7% | [6] 8.9%

Cc1ccccc1N1CC2CC3C=CC2(C1)O3 (stereo unspecified)
inactive: [1] 8.5% | [2] 15.9% | [3] 16.8% | [4] -10.1% | [5] 1.35% | [6] 1.7%

OC1(C2(O)CCCCC2)CCCCC1
inactive: [1] -38.2% | [2] 13.4% | [3] 22.1% | [4] -32.5% | [5] -11.8% | [6] 3.75%

Clc1ccc(C=NC23CC4CC(CC(C4)C2)C3)cc1Cl
inactive: [1] -19.1% | [2] -24.1% | [3] -16.2% | [4] 17.6% | [5] 7.55% | [6] 12%

CC(=O)CC(=O)NCc1ccncc1
inactive: [1] -5.85% | [2] 8.1% | [3] 12.1% | [4] -44.3% | [5] 26.9% | [6] -1.9%

COc1cc(/C=C/C(=N\NC(N)=S)c2sc(NNC(C)=O)nc2C)ccc1O
inactive: [1] 22.9% | [2] 6.8% | [3] 16.3% | [4] 21.2% | [5] 24.6% | [6] 14.8%

CCCCC1CCC(=O)NC1=O (stereo unspecified)
inactive: [1] 4.25% | [2] 29.6% | [3] 5.8% | [4] 5.2% | [5] 14.7% | [6] 1.9%

Nc1nc(SCC(=O)O)[nH]c(=O)c1N
inactive: [1] -16.2% | [2] 30.1% | [3] -1.7% | [4] 6.25% | [5] -0.25% | [6] 2.7%

CCOC(=O)c1c[nH]c(=S)n(C)c1=O
inactive: [1] -6.6% | [2] -10.2% | [3] -6.65% | [4] -14.1% | [5] 0.4% | [6] 2.1%

COc1ccc(C2OC23CC(C)(C)c2ccccc2C3=O)cc1 (stereo unspecified)
inactive: [1] -3.8% | [2] 1.65% | [3] -0.05% | [4] -11% | [5] 16.3% | [6] -1.1%

c1ccc(C2SCc3nc4cc5ccccc5cc4n32)cc1 (stereo unspecified)
inactive: [1] -21.6% | [2] 6.4% | [3] 17.1% | [4] 12% | [5] -17% | [6] 16.8%
